RECQ1 inh: RECQ1 (human) helicase inhibition; P46063; RECQ1 DNA unwinding, red fluorescence kinetic read; Potency, µM (titrated, usually from 57.3 µM), for inactives: at the highest dose activity, negative = inhibition, usual class: inhibitors; hit rate 0.54% among 240,000;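 also: plate controls were vehicle for no effect and no enzyme for full effect; nearly all actives have a fitted effect of over 30% in size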
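RECQ1T1 50 nM; forked duplex (20 bp + 30-nt ss tails) 200 nM, ATP 2 mM final; pH 8.0, 2 mM MgCl2, 2.5 ug/ml poly(dI-dC); 15 min compound preincubation; discontinuous kinetic read over 2 h at RT.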
LMNA splice mod: LMNA splicing modulation | HeLa LMNA splicing GFP/RFP minigene ratio, 48 h | Potency, µM (top dose mostly 46.1 µM), for the others: at the top dose ratio change, negative = inhibition, actives largely listed as inhibitors | hit rate 0.01% among 200,000 | AID 1487; active = well fitted inhibition curve with a large enough effect in the signal ratio, with a control signal flat, not every such curve was filed as active; inconclusive = small, poorly fitted or top-dose-only effect, or effect the other way, or a change in a side signal; the % refers to the signal ratio
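S3 HeLa cells stably expressing lamin A-EGFP splicing minigene plus DsRed2, 600 cells/well, 48 h compound exposure at 37C. Laser-scanning cytometry; analysed as GFP (500-530 nm)/RFP (575-640 nm) total intensity ratio; 0.5% DMSO vehicle.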
KAT2A inh: inhibitors of human GCN5L2 histone acetyltransferase; Q92830; GCN5L2 HAT assay, ThioGlo1 CoA-SH fluorescence; Potency, µM (top dose mostly 58.9 µM), for the others: at the highest dose activity change, negative = inhibition, hits mostly inhibitors; hit rate 0.21% among 390,000; AID 504327
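Preincubate 20nM GCN5L2 with compound 15 min, RT → add 50uM ThioGlo1 + 75uM H3(1-25) + 70uM acetyl-CoA → read fluorescence 0 and 20 min. Primary qHTS; fluorescent artifacts likely.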
TDP1 block: inhibitors of human tyrosyl-DNA phosphodiesterase TDP1 | hit rate 0.28% among 350,000 | Q9NUW8 | Potency, µM (doses to about 130 µM), for inactives: at the highest dose activity change, negative = inhibition, most hits filed as inhibitors | recombinant TDP1, AlphaScreen DNA substrate cleavage; also: nearly all actives have a fitted effect of over 40% in size
Target sequence (Q9NUW8 whole entry, looked up): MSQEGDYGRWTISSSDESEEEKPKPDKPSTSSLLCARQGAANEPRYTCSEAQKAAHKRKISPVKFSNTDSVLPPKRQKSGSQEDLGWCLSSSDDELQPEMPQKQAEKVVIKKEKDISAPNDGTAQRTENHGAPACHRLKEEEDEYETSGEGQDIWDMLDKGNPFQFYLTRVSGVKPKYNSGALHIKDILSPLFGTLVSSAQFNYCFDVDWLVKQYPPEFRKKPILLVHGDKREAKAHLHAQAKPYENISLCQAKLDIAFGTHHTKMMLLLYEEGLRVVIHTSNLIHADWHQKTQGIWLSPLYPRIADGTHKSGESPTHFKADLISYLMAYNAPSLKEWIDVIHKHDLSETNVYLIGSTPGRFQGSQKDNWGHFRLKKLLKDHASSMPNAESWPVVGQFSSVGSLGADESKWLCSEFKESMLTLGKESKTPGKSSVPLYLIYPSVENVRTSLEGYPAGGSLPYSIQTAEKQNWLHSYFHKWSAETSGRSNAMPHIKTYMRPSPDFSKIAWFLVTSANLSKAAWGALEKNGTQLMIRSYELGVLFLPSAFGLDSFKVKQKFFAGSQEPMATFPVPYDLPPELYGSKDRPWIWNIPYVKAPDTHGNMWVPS
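AlphaScreen read-out: signal falls as enzyme removes the 3' tyrosine-FITC from a 5'-biotinylated DNA oligo (15 nM, 5 min, RT). Enzyme was E. coli-made recombinant Tdp1 at 1 nM, exposed to compound for 15 min beforehand; beads 10 ug/ml, 10 min.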
APEX1 inh: blocks human APE1 abasic DNA cleavage; Potency, µM (titrated, usually from 65.8 µM), for inactives: top-dose activity change, negative = inhibition, usual class: inhibitors; hit rate 0.35% among 350,000; P27695; recombinant APE1, TAMRA/BHQ-2 abasic DNA cleavage fluorescence;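 also: plate controls were vehicle for no effect and reference inhibitor for full effect; nearly all actives have a fitted effect of over 55% in size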
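Quantitative HTS: incision of a TAMRA/BHQ-2 double-stranded substrate bearing a tetrahydrofuran abasic site by 0.75 nM APE1 raises fluorescence. Substrate 50 nM final, added after 15 min compound preincubation at room temperature; progress as third-minus-first kinetic read difference.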
BLM inh: Bloom syndrome helicase (human) inhibition; recombinant BLM DNA unwinding, fluorescence dequenching; Potency, µM (top dose mostly 56.1 µM), without a hit: at the top dose activity change, negative = inhibition, most hits filed as inhibitors; hit rate 0.2% among 350,000;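 also: plate controls were vehicle for no effect and no enzyme for full effect; nearly all actives have a fitted effect of over 35% in size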
Active calls of the source: *; i = inactive; ? = inconclusive; . = no result given; [ ] = dose if it differs, or a comment. Rows were chosen to be rich in hits. Some 0.9% of all compounds tested hit in one or more screens of this group. Unless noted, calls follow the shape of the dose curve; as a rule, active = well fitted curve in the direction sought with a large enough effect; inconclusive = small, poorly fitted or top-dose-only effect, or another doubt; inactive = no such curve, though single readings can be large; an effect the other way counts as inactive or inconclusive. Unless noted, % is scaled to controls: 0 for no effect and ±100 for the full control effect; potency is read from the fitted curve at half-maximal effect.

SMILES | RECQ1 inh | LMNA splice mod | KAT2A inh | TDP1 block | APEX1 inh | BLM inh
Cc1ccc([C@@H]2CC=C(C(=O)O)[C@H](c3ccc(C(C)(C)C)cc3)N2S(=O)(=O)c2ccc(C)cc2)cc1 | . | . | ? | 0% | 14% | .
O=C(NCCCCN1CCOCC1)c1cc2ccccc2o1 | -7% | . | 0% | 8% | -7% | 2%
COCCNc1ncnc2ccc(-c3c(C)noc3C)cc12 | -13% | 2.8µM* | -9% | . | -7% | -1%
NC(=O)[C@H]1CC2(CC(c3cccc(NC(=O)[C@H]4CCC(=O)N4)c3)=NO2)CN1C(=O)c1ccccc1 (some centres not stated) | i | . | 19% | 14µM* | ? | -7%
O=[N+]([O-])c1ccc(Nc2nc(NC3CCCCC3)nc(N3CCCC3)n2)cc1 | -8% | . | -11% | 8% | 0% | 28µM*
COc1ccc(-n2c(=O)c(-c3ccccc3)nc3cnc(N4CCOCC4)nc32)cc1 | -4% | ? | -11% | . | -1% | 0%
Cc1[nH]nc2c1C(c1ccc(-c3ccc(Cl)cc3)o1)C(C#N)=C(N)O2 (configuration not stated) | -15% | ? | -5% | 5% | -1% | -1%
Cc1ccc(C)c(S(=O)(=O)Nc2cc(SCC(=O)O)c(O)c3ccccc23)c1 | 0% | ? | 65% | 5% | -12% | 16µM*
COc1ccc(NC(=O)Cn2cc(S(=O)(=O)c3ccccc3)c(=O)c3cc(C)ccc32)cc1Cl | . | . | -1% | 6% | . | -10%
O=C1/C(=C\c2ccco2)SC(=S)N1C1CCS(=O)(=O)C1 (configuration not stated) | ? | . | -10% | -5% | 20µM* | -15%
CCc1ccccc1NC(=O)CSc1nncn2c1cc1oc(C)cc12 | . | . | -10% | -8% | . | -2%
CCn1c(C)cc(/C=C2\SC(=O)N(CC(=O)Nc3ccc(C)c(C)c3)C2=O)c1C | -1% | 21% | ? | -1% | -1% | -5%
O=C(C[C@@H]1C/C=C\C[C@H](NC(=O)OCC2c3ccccc3-c3ccccc32)C(=O)OC[C@@H]2CCCN2C1=O)NCCO | . | . | 1% | ? | 9.5µM* | .
C=C1C(=O)OC(CCCCCCCC)C1C(=O)O (configuration not stated) | -7% | . | 12% | 8% | -2% | -5%
Cc1ccc(CNc2ccc(N3CCN(C)CC3)cc2)cc1 | . | . | . | . | 19% | .
Cc1ccccc1-c1ccc2ncnc(N3CCOCC3)c2c1 | -5% | ? | -22% | . | -1% | -3%
Cc1ncc(COP(=O)(O)O)c(C=O)c1O | . | ? | -12% | -9% | . | 1%
COc1ccc2[nH]cc(CCNc3ncncc3-c3ccccc3C)c2c1 | i | ? | -11% | . | -1% | 2%
CC(/C=N/n1c(-c2cc(C)[nH]n2)n[nH]c1=S)=C\c1ccco1 | 25µM* | . | -22% | 0% | -12% | 0%
CC(C)(C)n1ncc2c(=O)n(Cc3ccccc3-c3ccccc3)cnc21 | . | . | . | . | -1% | .
Cc1cc(=O)oc2cc(OCC(=O)N/N=C/c3ccccc3[N+](=O)[O-])ccc12 | -2% | ? | -17% | 56µM* | -3% | ?
NS(=O)(=O)c1ccc(CCNC(=O)c2ccc(Cn3c(=O)[nH]c4ccccc4c3=O)cc2)cc1 | -2% | 23%[46 µM] | -7% | 0% | -5% | -2%
CC1(C)CC(=O)C2=C(C1)OC(N)=C(C#N)[C@@H]2c1ccccc1[N+](=O)[O-] | -7% | . | -9% | 71µM* | -3% | -5%
N#Cc1cccc(-c2noc(-c3ccccc3F)n2)c1 | . | . | . | . | 3% | .
O=C(O)CN1C(=O)/C(=C/c2ccc(SCc3ccccc3)o2)SC1=S | 25µM* | ? | ? | . | 28µM* | 126%
Cc1ccc2ccc3cccc4ccc1c2c34 | -7% | . | -28% | 56µM* | -6% | .
CCOc1ccc(C(=O)Nc2nnc(SCc3cc(=O)c4cc(C)ccc4[nH]3)s2)cc1 | . | ? | -8% | 0% | . | -4%
Nc1nc(SCC(=O)c2ccc(F)cc2)n[nH]1 | i | -11%[46 µM] | 1% | 0% | 14% | -5%

Screens from PubChem BioAssay.
